Screening results: PubChem BioAssay, Corson Lab, School of Medicine, Indiana University
Many of the other results were omitted from the sample, so hits are more common in it than they were.
FECH inh = human FECH heme synthesis enzyme inhibition | P22830 | purified FECH, Ni-mesoporphyrin absorbance 550 nm | calls only at 10 µM (by protocol) | hit rate 3.3% among 20,000;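 active = enzyme reaction rate more than 3 SD below the solvent-only control wells on the same plate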;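 also: lower slope than DMSO wells means FECH inhibition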
Target sequence (P22830 whole entry, looked up): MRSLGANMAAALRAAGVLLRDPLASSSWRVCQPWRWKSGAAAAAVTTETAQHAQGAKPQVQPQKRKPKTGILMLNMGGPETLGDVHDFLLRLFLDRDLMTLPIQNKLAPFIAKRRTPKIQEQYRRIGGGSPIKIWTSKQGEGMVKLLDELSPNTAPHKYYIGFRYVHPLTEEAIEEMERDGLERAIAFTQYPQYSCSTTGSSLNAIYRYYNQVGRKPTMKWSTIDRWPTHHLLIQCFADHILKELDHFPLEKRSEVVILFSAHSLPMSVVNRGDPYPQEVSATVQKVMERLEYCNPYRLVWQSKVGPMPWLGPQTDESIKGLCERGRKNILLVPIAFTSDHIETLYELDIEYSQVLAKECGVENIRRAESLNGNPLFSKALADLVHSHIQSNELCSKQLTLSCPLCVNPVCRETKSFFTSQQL
* = called active by the depositor; i = inactive; + = active, no number.

SMILES	FECH inh
COc1ccccc1NC(=O)CN1CCCN(Cc2ccc(Cl)cc2)S1(=O)=O	i
CCN1C(SCC(=O)Nc2ccccc2F)=NS(=O)(=O)c2ccccc21	+
COc1cc(NC(=O)CN2CCCN(Cc3ccc(C)cc3)S2(=O)=O)cc(OC)c1	i
CCCc1c(C)nc2ncnn2c1Sc1ccc(NC(=O)Nc2ccc(F)cc2F)cc1	i
COC[C@@H]1CCCN1C(=O)c1cc(CC(C)C)on1	i
O=C(Nc1ncns1)c1cccc(CN2CC[C@H](O)C2)c1	i
CC(C)Cc1cc(CNC(=O)c2ccc(Cl)cn2)on1	i
CN1CCc2c(sc(NC(=O)COc3ccccc3)c2-c2nc3ccccc3s2)C1	i
Cc1c(CN2Cc3ncccc3C2=O)oc2ccccc12	i
Cc1ccc2nc(NCC(c3cccnc3)N3CCOCC3)cc(C)c2c1 (stereo not given)	i
COc1ccc(N2C(=O)CCS2(=O)=O)cc1S(=O)(=O)Nc1cccc(Cl)c1C	i
CCOc1ccc(N(Cc2nc3nc(C)cc(C)n3n2)C(=O)c2ccccc2F)cc1	i
Cc1ccc(NC(=O)CN2CCN(Cc3ccc(F)cc3)S2(=O)=O)cc1	i
CCN(CC)c1ncc(NS(=O)(=O)c2ccc(OC)cc2)cc1C(=O)O	i
CCc1csc(CNC(=O)CCc2nc3ccc(F)cc3[nH]2)n1	i
C=CC[C@@H]1CC=C[C@@H](C)N1C(=O)C1(Cn2cccn2)CC1	i
CCc1ccc(S(=O)(=O)NCCn2c(-c3ccc(C)cc3)nc3cccnc32)cc1	i
CC(C)c1ccc2c(c1)-c1ccccc1S(=O)(=O)N2CC(=O)Nc1cccc(F)c1	+
Cc1ccc(NC(=O)CN2c3ccc(Br)cc3-c3ccccc3S2(=O)=O)cc1	+
Cc1nnsc1C(=O)Nc1ccc(S(N)(=O)=O)cc1	i
CCCN(CCC)c1ncc(NS(=O)(=O)c2ccc(F)cc2)cc1C(=O)O	i
Cc1cc2c(cc1S(=O)(=O)N1CCCC1C(=O)N1CCc3ccccc31)OCC(=O)N2 (stereo not given)	+
NC(=O)C1(N2CCCCC2)CCN(c2ncnc3sc4c(c23)CCNC4)CC1	i
CCNC(=O)COc1nc(CC)nc2onc(-c3ccc(F)cc3)c12	+
COc1ccc(S(=O)(=O)NCc2nc3cccnc3n2Cc2ccccc2)cc1	i
SMILES	FECH inh
Cc1ccc(C2=CC(c3c(F)cccc3Cl)n3nc(NC(=O)CCc4ccccc4)nc3N2)cc1 (stereo not given)	i
Cn1nnc2cc(C(=O)N3CCC(c4[nH]ncc4-c4ccccc4)CC3)cnc21	i
COc1ccc(CN2CCCC(CNC(=O)CO)C2)cc1C (stereo not given)	i
COc1ccc(C)cc1NC(=O)CN1c2ccc(Br)cc2-c2ccccc2S1(=O)=O	+
COc1cc(OC)cc(C(=O)Nc2ccccc2Sc2c(C)c(C)nc3ncnn23)c1	+
COc1ccc(C)cc1-c1n[nH]c(C2CC2)n1	i
C/C=C/Cc1nnc(C(=O)N2CCC(O)(CO)C2)o1 (stereo not given)	i
CCCc1c(C)nc2ncnn2c1Sc1ccccc1NC(=O)c1ccc(F)cc1	i
Cc1ccc(NC(=O)CN2CCN(Cc3ccccc3)S2(=O)=O)cc1C	i
CC(=O)Nc1ccc(Cl)c(C(=O)NCCC2=CC[C@H]3C[C@@H]2C3(C)C)c1	i
O=c1cc(CN2CCCC2)nc2nc(NCc3ccc(Cl)cc3)[nH]n12	i
Cc1ccc(C(C(=O)NCCN2CCCOC2=O)N(C)C)cc1 (stereo not given)	+
Cc1cc(C)c(-c2ccc(C(O)CN3CCOCC3)cc2)c(C)c1 (stereo not given)	i
CCCc1nc(C(=O)N2CCn3c(C(N)=O)cnc3C2)cs1	i
CCC(=O)Nc1cccc(C(=O)N2CCCN(C)CC2C)c1 (stereo not given)	i
Cc1cc(C)n2nc(N(Cc3cccc(F)c3)S(=O)(=O)c3ccc(Cl)cc3)nc2n1	i
O=C(c1scc2c1OCCO2)N1CCCn2cncc2C1	i
Cc1ccc(C(=O)Nc2nc3n(n2)C(c2c(F)cccc2Cl)C=C(c2ccc(Cl)cc2)N3)cc1 (stereo not given)	i
CCOC(=O)c1cc2ccsc2n1CC(=O)Nc1ccc(C)cc1C	i
Cc1cnc(CN(C)C(=O)c2ccc(OCC(=O)N3CCCCC3)cc2)[nH]1	+
CC(C)n1c(CN2CCC(C3(C)NC(=O)NC3=O)CC2)nc2ccccc21 (stereo not given)	i
Cc1cccc(C)c1NCc1nc2nc3c(c(=O)n2[nH]1)CCC3	+
Cc1ccc(CN2c3ccccc3-c3nc(SCC(=O)Nc4ccc(F)c(Cl)c4)ncc3S2(=O)=O)cc1	+
COc1ccc(N2C(=O)CCS2(=O)=O)cc1S(=O)(=O)Nc1ccc(C)cc1	i
COc1ccc(Nc2cc(C)nc(N3CCN(S(=O)(=O)c4ccc(Br)cc4)CC3)n2)cc1	i
CC(=O)Nc1ccc(-c2nc(-c3ccc4c(c3)Sc3ccccc3C(=O)N4C)no2)cc1	i
O=c1c2c(nc3nc(CNc4ccc(Cl)cc4)[nH]n13)CCC2	+
Cc1cccc(N(Cc2nc3nc(C)cc(C)n3n2)C(=O)Cc2ccccc2)c1	i
COc1ccc(Cl)cc1S(=O)(=O)Nc1cnc(N(CC(C)C)CC(C)C)c(C(=O)O)c1	i
